Experimental findings from PubChem BioAssay AID2576 (National Center for Advancing Translational Sciences (NCATS), 2010) are described below.

Records with an inconclusive call do not appear. Where a call stands in place of a potency, no number is given. The source made the active and inactive calls. The call rests on the fitted dose curve; in most records, active means well fitted activation curve with a large enough effect; inconclusive means small, poorly fitted or top-dose-only effect, or effect the other way; inactive means flat fitted curve, though single readings scatter.

Sequence of Pyruvate kinase PKM (Homo sapiens) (P14618 whole entry, looked up, canonical isoform): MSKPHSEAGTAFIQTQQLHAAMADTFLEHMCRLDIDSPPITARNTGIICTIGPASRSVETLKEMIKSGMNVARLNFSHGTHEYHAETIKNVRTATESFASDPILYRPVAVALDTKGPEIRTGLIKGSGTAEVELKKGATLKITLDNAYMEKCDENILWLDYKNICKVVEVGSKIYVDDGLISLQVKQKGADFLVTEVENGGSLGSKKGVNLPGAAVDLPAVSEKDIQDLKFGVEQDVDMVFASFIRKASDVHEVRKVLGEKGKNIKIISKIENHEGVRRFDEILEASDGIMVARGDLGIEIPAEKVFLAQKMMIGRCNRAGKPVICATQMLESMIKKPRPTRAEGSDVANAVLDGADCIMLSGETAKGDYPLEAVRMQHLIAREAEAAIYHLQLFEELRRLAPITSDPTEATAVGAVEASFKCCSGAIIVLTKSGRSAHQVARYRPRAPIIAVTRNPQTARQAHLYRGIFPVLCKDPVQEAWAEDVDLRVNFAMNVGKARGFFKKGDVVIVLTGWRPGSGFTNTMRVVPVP

The target in the test is Pyruvate kinase PKM (Homo sapiens) (UniProt P14618). Briefly: Secondary LDH Assay for Activators of Human Pyruvate Kinase M2 isoform: for Probe SAR. Particulars: purified hPK-M2, LDH-coupled NADH fluorescence kinetic; series mostly up to 58.4 µM. An excerpt:
NIH Chemical Genomics Center [NCGC] Matthew G. Vander Heiden, M.D., Ph.D. [Harvard Medical School, 77 Avenue Louis Pasteur, Boston, MA 02115] NCGC Assay Overview: Human pyruvate kinase muscle 2 (hPK-M2)enzyme was supplied as a highly purified (>95% pure) preparation from Harvard Medical School and a secondary assay was used to evaluate compounds. This assay couples the formation of pyruvate from hPK-M2 using lactate dehydrogenase (LDH) and NADH. The depletion of NADH is followed in a fluorescent-based kinetic assay that follows the formation of pyruvate to lactate, as catalyzed LDH (described by Hannaert et al., 2002)1 Pyruvate kinase substrates, PEP and ADP, were present in the assay at 0.1 mM and 4 mM respectively. In this kinetic assay initial rates were determined by following the fluorescence of NADH depletion.
NCGC Assay Protocol Summary: Three uL of substrate mix (final concentration, 50 mM Tris-Cl pH 8.0, 200 mM KCl, 15 mM MgCl2, 0.1 mM PEP, 4.0 mM ADP, and 0.2 mM NADH) was dispensed into black-solid 1536 well plates. 23 nL of compounds were delivered by a pin tool and 1 uL of enzyme mix (final concentrations, 10 nM hPK-M2 and 1 uM of LDH) was added. Plates were immediately placed in ViewLux (Perkin Elmer) and NADH fluorescence was determined at 30 second exposure intervals for between 3 and 6 minutes. Data were normalized to the uninhibited and EC100 activation using known activators such as fructose-bis-phosphate.
With `O=C1c2ccccc2C(=O)N1c1cccc(=O)[nH]1`, the Potency result was “inactive”.

Take `Cc1ccc(NS(=O)(=O)c2ccc3c(c2)CCN(C(=O)C(F)(F)F)C3)cc1C`: the Potency entry is “inactive”.

Turning to `COc1cc(N2C(=O)c3ccccc3C2=O)c2ncccc2c1`, the Potency result is “inactive”.

On to `O=C1c2ccccc2C(=O)N1c1cccc(O)c1`, for which the Potency entry is “inactive”.

`Cc1ccc(-c2nc3ccc(Cl)cn3c2Nc2ccccc2)o1`: the Potency entry was “inactive”.

On to `O=S(=O)(c1ccc2c(c1)OCCO2)N1CCN(S(=O)(=O)c2c(F)cccc2F)CC1`, for which the Potency was 5800 nM (active).

As to `Cc1cc2c(s1)c1cnn(Cc3c(Cl)ccc(C)c3F)c(=O)c1n2C`, the Potency was 562 nM (active).

As for `O=C1c2ccccc2C(=O)N1c1ccccc1O`, the Potency result was “inactive”.

For `O=C1c2ccccc2C(=O)N1c1ccc2ccccc2n1`, the Potency result was “inactive”.

Consider `O=C1CCc2cc(S(=O)(=O)Nc3ccc(-c4ccccc4)cc3)ccc2N1`, for which the Potency entry is “inactive”.

For the compound `COc1ccccc1NS(=O)(=O)c1ccc2c(c1)CCC(=O)N2`, the Potency result is “inactive”.

Take `O=C1c2ccccc2C(=O)N1c1cccc2cnccc12`: the Potency result was “inactive”.

Take `O=C1c2ccccc2C(=O)N1c1cnc2ccccc2c1`: the Potency result is “inactive”.

`Cc1ccc(NS(=O)(=O)c2cc3c(cc2N(C)C)NC(=O)CC3)cc1C`: the Potency is 1030 nM (active).

Turning to `Cc1ccc(NS(=O)(=O)c2cccc(C(=O)O)c2)cc1C`, the Potency entry is “inactive”.

As for `Cc1ccc(N2C(=O)c3ccccc3C2=O)c(C)c1`, the Potency entry was “inactive”.

With `Cc1ccc(NS(=O)(=O)c2cc3c(cc2-c2ccsc2)NC(=O)CO3)cc1C`, the Potency entry was “inactive”.

In the case of `O=C1c2ccccc2C(=O)N1c1ncccc1O`, the Potency entry was “inactive”.

Regarding `Cc1ccc(NS(=O)(=O)c2cc3c(cc2C)NC(=O)CO3)cc1C`, the Potency was 1030 nM (active).

For `CN(C)c1cccc(S(=O)(=O)N2CCN(S(=O)(=O)c3ccc4c(c3)OCCO4)CC2)c1`, the Potency result is “inactive”.

As for `CC(=O)Nc1cccc(S(=O)(=O)Nc2ccc(C)c(C)c2)c1`, the Potency entry was “inactive”.

Consider `CCCCN1C(=O)c2ccccc2C1=O`, for which the Potency entry is “inactive”.

On to `CC(=O)N1CCCc2cc(S(=O)(=O)Nc3ccc(C)c(C)c3)ccc21`, for which the Potency result was “inactive”.

With `Cc1ccc(NC(=O)c2ccc3c(c2)CCC(=O)N3)cc1C`, the Potency entry was “inactive”.

For the compound `Cc1cccc(OC2=NS(=O)(=O)c3ccccc32)c1`, the Potency entry is “inactive”.

Consider `CC(=O)Nc1ccc(S(=O)(=O)Nc2ccc(C)c(C)c2)cc1`, for which the Potency result was “inactive”.

As to `O=C1CCc2cc(S(=O)(=O)Nc3ccccn3)ccc2N1`, the Potency entry was “inactive”.

In the case of `Cc1cc(N2C(=O)c3ccccc3C2=O)no1`, the Potency entry is “inactive”.

Consider `O=C1c2ccccc2C(=O)N1Cc1ccccc1`, for which the Potency entry was “inactive”.

As to `COc1ccc(NS(=O)(=O)c2ccc3c(c2)CCC(=O)N3)cc1`, the Potency entry is “inactive”.

For the compound `Cc1ccc2nc(-c3ccncc3)c(Nc3ccccc3)n2c1`, the Potency entry was “inactive”.

For `COc1cc(F)c(S(=O)(=O)N2CCCN(S(=O)(=O)c3cccc(N)c3)CC2)c(F)c1`, the Potency is 1830 nM (active).

For the compound `O=S1(=O)N=C(Oc2ccc(Cl)cc2)c2ccccc21`, the Potency result was “inactive”.

With `COc1cccc(OC2=NS(=O)(=O)c3ccccc32)c1`, the Potency result was “inactive”.

Turning to `COc1ccc(Nc2c(-c3ccc(C)o3)nc3ccccn23)cc1`, the Potency entry is “inactive”.

As to `O=C1CCc2cc(S(=O)(=O)NCc3ccccc3)ccc2N1`, the Potency result is “inactive”.

With `Cc1ccccc1Nc1c(-c2ccc(Cl)s2)nc2ccccn12`, the Potency result is “inactive”.

In the case of `O=C1c2ccccc2C(=O)N1Cc1ccccn1`, the Potency entry is “inactive”.
